NS1 inh = influenza NS1 inhibition. 270,000 compounds, 0.4% hits. Potency, µM (highest dose often 46.1 µM); calls by dose curve; also: actives are rising curves; nearly all actives have a fitted effect of over 50% in size
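A cell-based growth assay was used: compounds that relieve NS1-induced slow growth of budding yeast raise OD600. Assay medium was yeast nitrogen base with ammonium sulphate and -URA supplement, pH 6.0, with 2% galactose.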
Pf growth 96h = inhibits malaria parasite growth, 96 h; P. falciparum luciferase reporter growth, 96 h; AID 504834; Potency, µM (titrated, usually from 28.7 µM), most hits filed as inhibitors; 320,000 compounds, 6.9% hits
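Two-generation exposure (96 h) targets delayed-death phenotype. Reporter parasites carrying integrated firefly luciferase, in red cells at 2% hematocrit and 0.05% parasitemia final, kept at 37 C, 5% CO2; luminescence loss indicates inhibition.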
Shiga inhibitor = inhibitors of Shiga toxin in Vero cells; Vero cells, Shiga toxin protein synthesis inhibition reporter; inhibition, % at 38.7 µM; 290,000 compounds, 9.2% hits; in the data active = inhibition mostly above about 28%, no sharp cut-off; inactive = mostly below about 43%
Pf growth 48h = inhibits P. falciparum growth in the first generation, 48 h; AID 504832; 310,000 compounds, 5.9% hits; P. falciparum luciferase growth in erythrocytes, 48 h; Potency, µM (titrated, usually from 28.7 µM), usual class: inhibitors
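Compounds are pin-transferred into medium, infected erythrocytes (2% hematocrit, 0.1% parasitemia final) are added, and plates sit one parasite generation at 37 C in 5% CO2. Detection reagent is then added and luminescence measured.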
CHX counter-1 = counter-screen hit for Shiga toxin inhibitors, cycloheximide. 300,000 compounds, 12% hits. max response, %. AID 2314. cell reporter, cycloheximide protein synthesis inhibition counterscreen; in the data active = max response mostly above about 13%, no sharp cut-off; inactive = mostly below about 14%; also: read at 38.3 µM for the half of the compounds with a filed dose
CHX counter-2 = affects protein synthesis reporter in cycloheximide counter-screen | shares compounds with Shiga inhibitor | Cycloheximide counterscreen, protein synthesis reporter, Shiga toxin assay | Potency, µM (highest dose often 38.3 µM), actives largely listed as activators | 510 compounds, 3% hits; calls by dose curve
Large screens that a line does not name were inactive (follow-up assays come after a bar, where shown). Only some compounds are listed: those with a hit (about 21% of all), similar ones and a draw of the others. Unless noted, calls follow the shape of the dose curve; as a rule, active = well fitted inhibition curve with a large enough effect; inconclusive = small, poorly fitted or top-dose-only effect, or another doubt; inactive = no such curve, though single readings can be large or run the other way.

O=C1NCCCC1C(=O)N/N=C/c1cc([N+](=O)[O-])ccc1O (configuration not stated)	Pf growth 96h inconclusive, Pf growth 48h inconclusive
O=C(OCc1nc2ccccc2s1)c1cccc(N2C(=O)CCC2=O)c1	Shiga inhibitor 58 (no result: NS1 inh) | CHX counter-2 inactive
Cc1ccc(C(CC(=O)NCc2ccco2)c2ccc(OC(C)C)cc2)cc1 (configuration not stated)	Shiga inhibitor 42 (no result: Pf growth 96h, Pf growth 48h) | CHX counter-2 inactive
COc1ccc(S(=O)(=O)Nc2c(C(=O)O)[nH]c3ccccc23)cc1OC	Shiga inhibitor 30 | CHX counter-2 inactive
COc1ccc(C(=O)Nc2cccc3nc(C)ccc23)cc1OC	NS1 inh inconclusive, Shiga inhibitor 24 | CHX counter-2 inactive
Cc1cc(C)c(S(=O)(=O)NCc2cccs2)cc1C	none
Cc1cc(N/C=C\c2nnnn2-c2ccccc2)no1	Shiga inhibitor 30 | CHX counter-2 inconclusive
O=C(Nc1ccccc1C(=O)O)c1cc(S(=O)(=O)N2CCOCC2)c(Br)s1	Pf growth 96h inconclusive
COc1cccc(CNc2nnnn2C)c1	none
CCN(CC(=O)NCc1ccc(Cl)cc1)C(=O)CCc1ccccc1O	none
Cc1nc(CNC(=O)CC2C(=O)NCCN2Cc2ccoc2)nc2c1CCCC2 (configuration not stated)	none
COCCCNC(=O)c1cn(C)c(=O)c2c1c1ccccc1n2C	Shiga inhibitor 33 | CHX counter-2 inactive
COc1cccc(CNC(=O)c2ccc(C)c(NC3=NC4CS(=O)(=O)CC4S3)c2)c1 (configuration not stated)	Shiga inhibitor 11 | CHX counter-2 inactive
O=C(COC(=O)/C=C/c1cccs1)Nc1nc(-c2ccccc2)cs1	Pf growth 96h inconclusive, Shiga inhibitor 46 | CHX counter-2 inactive
CN1CCN(Cc2ccc(N)cc2)CC1	Shiga inhibitor 27 | CHX counter-2 inactive
CC(OC(=O)c1cc[n+]([O-])cc1)C(=O)NCc1ccccc1 (configuration not stated)	none (no result: NS1 inh, Shiga inhibitor, CHX counter-1)
Cc1cc(C)cc(Oc2ccc(NC(=O)C3CC=CCC3C(=O)O)cc2)c1 (configuration not stated)	Pf growth 96h inconclusive (no result: NS1 inh)
COc1ccc(N2CCN(C(=O)COC(=O)c3c(-c4ccccc4)noc3C)CC2)cc1	none (no result: NS1 inh, Shiga inhibitor, CHX counter-1)
O=C(c1ccc(OC2CCN(Cc3cccc(OCCO)c3)CC2)cc1)N1CCCC1	Pf growth 48h inconclusive
COc1ccc(/C=N/OCC(=O)NC(c2ccccc2)c2ccccc2)c(OC)c1	Pf growth 96h inconclusive, Pf growth 48h inconclusive
Cc1nc(N2CCOCC2)sc1C=O	none
Oc1c(C(c2ccc(F)cc2)N2CCc3ccccc3C2)sc2ncnn12 (configuration not stated)	Pf growth 96h inconclusive
COc1ccc(NC(=O)c2cc(C)on2)cc1OC	Shiga inhibitor 28 (no result: Pf growth 96h) | CHX counter-2 inactive
Cc1ccc(CNC(=S)Nc2ccc(OC(F)F)cc2C)cc1	Pf growth 96h inconclusive
Nc1ccc(C(=O)C(=O)c2ccc(N)cc2)cc1	none
COc1cccc(CNC(=O)C2CCCN(c3cnccn3)C2)c1 (configuration not stated)	none
CC(=O)c1ccc(-c2cccc([C@H]3[C@@H]4C=CC[C@@H](C)[C@@H]4C(=O)N3Cc3ccccc3)c2)cc1	Shiga inhibitor 36 (no result: NS1 inh, Pf growth 96h, Pf growth 48h) | CHX counter-2 inactive
COc1cc(C(C)=O)ccc1OCCCOc1cccc2cccnc12	Shiga inhibitor 48 | CHX counter-2 inconclusive
Cc1csc(SCC(=O)Nc2ncc(Cl)c(C)c2Cl)n1	Shiga inhibitor 21 | CHX counter-2 inactive
N=c1c(S(=O)(=O)c2ccc(Cl)cc2)cc2c(=O)n3ccccc3nc2n1C1CCCCC1	Pf growth 96h inconclusive, Shiga inhibitor active | CHX counter-2 inactive
COc1cc(-n2nnnc2SC)c(OC)cc1Cl	Shiga inhibitor 47 | CHX counter-2 inactive
Cc1ccc(C)c(N)c1	none (no result: NS1 inh, Shiga inhibitor, CHX counter-1)
COc1cc(/C=C(\C#N)c2nc3ccccc3[nH]2)cc(OC)c1O	Shiga inhibitor 64, Pf growth 48h inconclusive | CHX counter-2 inconclusive
Oc1ccc(C2C[C@H]3CC[C@@H]2C3)cc1O (some centres not stated)	Shiga inhibitor 34 | CHX counter-2 inactive
COc1ccc2cnnc(SCC(=O)Nc3ccc(C(C)=O)cc3)c2c1OC	none
N#CCSc1nc2c(cc1C#N)CCCCCC2	none
COc1ccc(-c2cnc[nH]2)cc1	Shiga inhibitor 78 (no result: NS1 inh) | CHX counter-2 inactive
CCCc1sc(N)nc1-c1ccc(C)cc1	none
CN1CCN(C(=O)CN(C)S(=O)(=O)c2ccc(F)cc2)CC1	Shiga inhibitor 38 | CHX counter-2 inactive
COc1ccc(C)cc1N1C(=N)/C(=C2/Nc3ccccc3S2)C(c2ccccc2)C1=O (configuration not stated)	Shiga inhibitor 21, Pf growth 48h 13µM | CHX counter-2 inactive
O=C(Cn1nc(C(=O)O)c2ccccc2c1=O)Nc1nc(-c2ccccc2)cs1	Shiga inhibitor 40 | CHX counter-2 inconclusive
Cc1cccc(N2CCN(C(=O)NC3CCCCC3)CC2C)c1 (configuration not stated)	Pf growth 96h inconclusive
COc1ccc(C(=O)CC(=O)C(=O)Nc2ccc(C)cc2Cl)cc1	Shiga inhibitor 22 (no result: Pf growth 48h) | CHX counter-2 inactive
COc1ccc(NC(=O)CSc2nccn2-c2cccc(OC)c2)cc1	Pf growth 96h inconclusive, Shiga inhibitor 40 | CHX counter-2 inactive
NS(=O)(=O)c1cc(C(=O)NCC2CCCCC2)ccc1Cl	Pf growth 96h inconclusive, Shiga inhibitor 56, Pf growth 48h inconclusive | CHX counter-2 inactive
CC1CCN(S(=O)(=O)c2ccc(NC(=O)Cc3cccs3)cc2)CC1	none (no result: Pf growth 48h)
O=C(NC1CCCC1)c1cc(Cl)ccc1[N+](=O)[O-]	Shiga inhibitor 27 | CHX counter-2 inactive
CC(=O)c1sc(-c2ccccn2)nc1C	Pf growth 96h inconclusive, Shiga inhibitor 32 (no result: NS1 inh) | CHX counter-2 inactive
CC(=O)O[C@@]12CO[C@@H]1C[C@H](O)[C@@]1(C)C(=O)[C@H](O)C3=C(C)[C@@H](O)C[C@@](O)([C@@H](OC(=O)c4ccccc4)C12)C3(C)C (some centres not stated)	Pf growth 96h inconclusive
COc1nc2ccccc2c(=O)n1-c1ccc(C)cc1	Shiga inhibitor 19 | CHX counter-2 inactive
N#C/C=C1/NC(=O)c2ccccc2S1	Shiga inhibitor 71 | CHX counter-2 inactive
Nc1ccc2nn(-c3cccc4ccccc34)nc2c1	Shiga inhibitor 49, Pf growth 48h inconclusive (no result: Pf growth 96h) | CHX counter-2 inactive
O=C(c1ccccn1)c1ccc2ccccc2n1	Shiga inhibitor 56 | CHX counter-2 inactive
O=C(O)COc1ccccc1/C=N/NC(=O)c1cc2ccccc2cc1O	none
CCC(C)(O)c1[nH]c2ccc(C(F)(F)F)cc2c1C (configuration not stated)	Shiga inhibitor 18 | CHX counter-2 inactive

Assay outcomes as filed in PubChem.
